# Laboratory results from PubChem BioAssay.
# Unmarked numbers belong to inactive results. No rule for the calls is given here.
# Biological target: Pantothenate synthetase (Mycobacterium tuberculosis (strain ATCC 25618 / H37Rv)) (UniProt P9WIL5)
# Assay: Coupled enzyme confirmation of inhibitors against recombinant Mtb PanC (AID 375);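 also: 0% = full reaction with vehicle and 100% = no enzyme background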
# Settings: coupled enzyme assay; at 10 µM, stronger effect = higher value
# Chain of Pantothenate synthetase (Mycobacterium tuberculosis (strain ATCC 25618 / H37Rv)) (P9WIL5 whole entry, looked up): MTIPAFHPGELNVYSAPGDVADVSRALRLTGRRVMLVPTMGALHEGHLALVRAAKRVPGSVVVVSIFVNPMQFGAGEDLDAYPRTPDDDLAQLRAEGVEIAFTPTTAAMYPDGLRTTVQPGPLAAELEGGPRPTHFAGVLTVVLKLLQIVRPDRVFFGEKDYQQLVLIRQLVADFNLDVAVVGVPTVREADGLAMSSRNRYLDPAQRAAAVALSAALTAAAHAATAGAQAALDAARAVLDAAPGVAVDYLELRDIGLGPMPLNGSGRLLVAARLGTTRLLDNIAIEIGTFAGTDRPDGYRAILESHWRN
row,SMILES,inhibition [%]
1,c1ccc(-c2nn3nnnc3c3ccccc23)cc1,4
2,O=C(CCN1C(=O)c2ccccc2C1=O)N1CCN(C(=O)c2ccccc2)CC1,0
3,CC(C)(C)n1nnnc1C(c1ccccc1)N1CCc2ccccc2C1 (stereo not drawn),0
4,Cc1cc(NC(=O)NC(=O)c2cccc(OC(F)(F)C(F)F)c2)n[nH]1,3
5,COc1ccc2c3c(c(=O)oc2c1OCC(N)=O)CCCC3,2
6,CCOC(=O)C(C)Sc1nnc(Cc2cc(=O)[nH]c(=O)[nH]2)n1-c1ccc(Cl)cc1 (stereo not drawn),0
7,COc1ccc(C2c3c(oc4ccccc4c3=O)C(=O)N2c2ccc(C)cn2)cc1OC (stereo not drawn),0
8,CC(=O)Nc1nc(-c2ccc(Cl)cc2)nc(C)c1C(C)=O,0
9,COc1cc2c(=O)nc3n(c2cc1OC)C(c1ccccc1)N=C(N)N3 (stereo not drawn),0
10,Cc1nn(C)cc1C1C2=C(CC(C)(C)CC2=O)OC2=C1C(=O)CC(C)(C)C2,0
11,CCc1nnc2sc(-c3cc(-c4ccccc4)nc4ccccc34)nn12,3
12,O=C(CSc1ncc(-c2ccc(F)cc2)[nH]1)N1CCCCC1,0
13,COc1ccc(S(=O)(=O)N2CN(Cc3ccco3)c3nc4ccccc4nc32)cc1,0
14,O=C(c1csc2ccccc12)N1CCCCCC1,2
15,CSCCC(NC(=O)c1ccco1)C(=O)OC(C)C(=O)NC(=O)NC1CCCCC1 (stereo not drawn),0
16,COc1ccc(/C(O)=C2/C(=O)C(=O)N(CC3CCCO3)C2c2cccc(OC)c2)cc1 (stereo not drawn),0
17,COC(=O)CCc1c(C)c(C#N)c2nc3ccccc3n2c1N1CCCC1,0
18,CCOC(=O)c1ccc(NC(=O)CSC2=NC(=O)C(CC)C(=O)N2)cc1 (stereo not drawn),3
19,CCOC(=O)CSc1nc2cccnc2n1-c1ccc(F)cc1,2
20,O=S(=O)(NCc1cccnc1)c1cccc2nsnc12,12
21,CCC(=O)Nc1cc2nn(-c3ccccc3)nc2cc1Cl,0
22,Cc1nn(-c2ccc(F)cc2)c2sc(C(=O)OCC(=O)N3CCC(C)CC3)cc12,0
23,CC(C)(C)C(=O)/C=C(\N)c1ccccn1,2
